Bioassay records: PubChem BioAssay, National Center for Advancing Translational Sciences (NCATS)
KB-V1 cytotox = KB-V1 MDR subline cytotoxicity; KB-V1 MDR cells viability, CellTiter-Glo, 72 h; Potency, µM (highest dose often 46.1 µM), usual class: cytotoxic; 3.4% of 400,000 active; further: on the % scale 0 is the no-effect control and ±100 the full control effect; nearly all actives have a fitted effect of over 60% in size
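Luminescent ATP read-out (CellTiter-Glo, 10 min) measures survival of drug-selected KB-V1 MDR cells after 72 h, 37 degrees C compound exposure. Medium: phenol-red-free DMEM, 10% FBS. Values from fitted concentration-response curves.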
SW480 rereplic = DNA re-replication induction in SW480 cells | SW480 DNA re-replication, Hoechst DNA content imaging, 48 h | Potency, µM (highest dose often 46.1 µM), without a hit: at the top dose re-replication activation, actives largely listed as activators | 1.8% of 340,000 active | AID 624297; further: % of control where 0% means no effect; nearly all actives have a fitted effect of over 55% in size
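Treated cells incubate 48 hr (37 C, 5% CO2), are stained 40 min with Hoechst, and nuclear fluorescence is enumerated; a rise in nuclei with high DNA signal marks re-replication.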
RORgamma inh = blocks mouse ROR gamma transcriptional activity. Drosophila S2 Gal4-RORgamma UAS-luciferase reporter, 20 h. Potency, µM (top dose mostly 53.6 µM), for the others: at the highest dose activity change, negative = inhibition, actives largely listed as inhibitors. 5.4% of 310,000 active. AID 2551; further: on the % scale 0 is the no-effect control and ±100 the full control effect; nearly all actives have a fitted effect of over 60% in size
Target sequence (P51450 whole entry, looked up, the tested form may be a part): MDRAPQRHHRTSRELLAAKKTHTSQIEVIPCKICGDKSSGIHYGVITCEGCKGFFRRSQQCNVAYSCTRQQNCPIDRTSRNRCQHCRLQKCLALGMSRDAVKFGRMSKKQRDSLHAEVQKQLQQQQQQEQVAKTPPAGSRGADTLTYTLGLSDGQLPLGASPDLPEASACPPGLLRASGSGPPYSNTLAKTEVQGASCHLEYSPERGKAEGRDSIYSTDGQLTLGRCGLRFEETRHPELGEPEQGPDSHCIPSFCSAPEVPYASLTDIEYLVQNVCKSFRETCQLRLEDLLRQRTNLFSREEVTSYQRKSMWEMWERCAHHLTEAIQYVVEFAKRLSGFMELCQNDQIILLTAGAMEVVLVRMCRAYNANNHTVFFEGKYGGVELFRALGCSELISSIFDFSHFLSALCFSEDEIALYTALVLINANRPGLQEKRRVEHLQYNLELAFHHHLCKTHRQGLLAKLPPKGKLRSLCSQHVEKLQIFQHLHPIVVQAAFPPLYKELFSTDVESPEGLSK
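Drosophila S2 cells stably expressing Gal4-DBD/mouse RORγ fusion under metallothionein promoter plus UAS-luciferase; compound 1 h, then 700 uM CuSO4 induction for 20 h at ambient temperature; inhibition read as reduced luminescence.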
Gal4-VP16 FLuc = inhibits Gal4-VP16 luciferase reporter, ROR gamma counter-screen. Drosophila S2 Gal4-VP16 UAS-luciferase, luminescence, 20 h. Potency, µM (top dose mostly 53.6 µM), inactives show top-dose activity, negative = inhibition, usual class: inhibitors. 3.5% of 310,000 active;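 further: Gal4-VP16 expression switched on by copper sulfate through the metallothionein promoter; on the % scale 0 is the no-effect control and ±100 the full control effect; nearly all actives have a fitted effect of over 50% in size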
MCF10A rerep = inducers of DNA re-replication in MCF 10A breast cells; Potency, µM (series often up to 46.1 µM), inactives show at the top dose activity, positive = re-replication, most hits filed as activators; 2.9% of 350,000 active; MCF 10A DNA re-replication, Hoechst nuclear intensity, 48 h; AID 624296; further: % of control where 0% means no effect; nearly all actives have a fitted effect of over 50% in size
KB-3-1 cytotox = kills parental KB-3-1 adenocarcinoma cells | KB-3-1 viability, CellTiter-Glo ATP luminescence, 72 h | Potency, µM (titrated, usually from 46.1 µM), hits mostly cytotoxic | 1.4% of 400,000 active | AID 1347075; further: on the % scale 0 is the no-effect control and ±100 the full control effect; nearly all actives have a fitted effect of over 60% in size
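Cytotoxicity measured as CellTiter-Glo luminescence after 72 h at 37 C. Compound titrations were pinned onto drug-naive KB-3-1 parental adenocarcinoma cells grown in DMEM with 10% FBS, and normalized data fitted to concentration-response curves.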
An asterisk follows results filed as active; i = inactive; ? = inconclusive; . = no result given; [ ] = another dose, or the depositor's remark. The list is not random: actives were taken first. Their share in the collection is about 10%. The call rests on the fitted dose curve; in most records, active means well fitted curve in the direction sought with a large enough effect; inconclusive means small, poorly fitted or top-dose-only effect, or another doubt; inactive means no such curve, though single readings can be large; an effect the other way counts as inactive or inconclusive. Potency means the concentration at half of the fitted maximal effect.

SMILES | KB-V1 cytotox | SW480 rereplic | RORgamma inh | Gal4-VP16 FLuc | MCF10A rerep | KB-3-1 cytotox
COc1ccc(Nc2ncnc3c2cnn3-c2ccccc2)cc1OC | i | 9% | 38% | 0% | -1% | i
CCOC(=O)c1c(-c2ccc(C)o2)csc1NC(=S)NC(=O)c1ccccc1Br | 16µM* | ? | 7.9µM* | 10µM* | ? | ?
O=C(CO)[C@@H](O)C(O)[C@@H](O)CO (stereo partly drawn) | . | . | -8% | -6% | . | .
N#Cc1ccccc1NC(=O)CNc1ccc(Cl)c(C(F)(F)F)c1 | ? | . | ? | 11µM* | -1% | i
CN(C)CCCSc1ccccc1NC(=O)/C=C\c1ccccc1 | . | . | -5% | -12% | . | .
C=C[C@](C)(O)CCC1C(=C)CC(OC(C)=O)C2C(C)(C)CCCC12C (stereo partly drawn) | . | . | 1.1µM* | -17% | . | .
COc1ccccc1NC(=O)N1CC(=O)Nc2sc3c(c2C1c1ccccc1)CCCC3 (stereo not drawn) | i | . | . | . | . | i
CCOc1ccc(C2c3c(oc4ccc(C)cc4c3=O)C(=O)N2CCCN(C)C)cc1 (stereo not drawn) | ? | . | . | . | . | i
Cc1cccc(CSC(Nc2ccc(F)cc2)=C(C#N)C#N)c1 | ? | ? | ? | ? | 15µM* | 16µM*
CC1CCN(C(=O)CN2c3ccc(C(C)C)cc3-c3ccccc3S2(=O)=O)CC1 | i | . | . | . | . | i
CC(=O)Nc1cc(C(=O)N2CCc3ccccc3C2)ccc1Sc1ccc(Cl)cc1 | i | 8% | 40% | -10% | 23µM* | i
O=C(NC1CCCCC1)c1ccccc1NC(=O)C1CC1 | 16µM* | 0% | -1% | 3% | 20% | i
Cc1cccc(-n2c(O)c(C=Nc3ccccc3O)c3ccccc3c2=O)n1 | i | 4% | 13% | -25% | 0% | i
COc1ccc(NC(=O)c2ccccc2Oc2ccccc2)c(OC)c1 | i | 3% | -12% | 1% | 26µM* | i
CC12CCC(C/C1=N\N=C1\NC(=O)/C(=C\c3cccc(Br)c3)S1)C2(C)C (stereo not drawn) | ? | 11% | 10µM* | 11µM* | 18µM* | i
CCN(CC)S(=O)(=O)c1ccc(NC(=O)c2ccc(CN3CCOCC3)cc2)cc1 | ? | 1% | ? | 10% | 0% | 3.3µM*
COCc1c(C(=O)OCC(=O)N2c3ccccc3NC(=O)C2(C)C)oc2ccccc12 | 16µM* | 2% | 6% | -4% | ? | i
CCOC(=O)C1=C[C@@H](C(=O)OCC)[C@@H]2C3=C(C(=O)C2(C)C)[C@H](c2ccccc2)[C@@H]2C(=O)N(c4ccccc4)C(=O)[C@@H]2[C@@H]3C1 | . | . | -13% | 5% | . | .
CC(c1ccccc1)n1c(-c2ccc(Cl)cc2)n[nH]c1=S (stereo not drawn) | i | 4% | 5.6µM* | 6.3µM* | 9% | i
Cc1nc(N2CCN(c3ccccn3)CC2)c2c(C)c(C(=O)Nc3ccc(F)cc3Cl)sc2n1 | ? | ? | ? | 5% | 16µM* | ?
Cc1ccc(-n2ncc3c2CCCC3NC(=O)c2ccoc2)cc1C (stereo not drawn) | . | -5% | 40% | -19% | 12% | .
Cn1c(-c2c(N)n(CCc3ccccc3)c3nc4ccccc4nc23)nc2ccccc21 | 15µM* | 8.2µM* | ? | 13µM* | ? | ?
O=C(CC12CC3CC(CC(C3)C1)C2)N/N=C/c1ccc([N+](=O)[O-])o1 | i | ? | 10µM* | ? | ? | i
Cc1cccc(NC(=O)Nc2nnc(N(C)Cc3ccccc3)s2)c1 | i | . | . | . | . | i
Nc1nsc2ccccc12 | ? | ? | 14µM* | ? | -30% | ?
SMILES | KB-V1 cytotox | SW480 rereplic | RORgamma inh | Gal4-VP16 FLuc | MCF10A rerep | KB-3-1 cytotox
CNC(=S)N/N=C1\C(=O)c2cccc3cccc1c23 | ? | ? | 0.5µM* | 2.5µM* | 10µM* | ?
CN1CCN(C(=O)c2ccc3nc(-c4ccccc4)c(-c4ccccc4)nc3c2)CC1 | i | -4% | -12% | -19% | -12% | i
O=[N+]([O-])c1ccc(Cl)c(/C=N/n2c(C3CCCCC3)n[nH]c2=S)c1 | i | -10% | -34% | -5% | 2% | i
CCn1c(-c2ccc([N+](=O)[O-])cc2)n[nH]c1=S | i | -10% | 11µM* | -24% | 11% | i
Cc1nn(Cc2ccccc2Cl)c2sc(C(=O)Nc3nccs3)cc12 | i | 3% | 10µM* | ? | 14% | i
O=C(NC(NC(=S)Nc1ccc(Cl)cc1Cl)C(Cl)(Cl)Cl)c1cccc([N+](=O)[O-])c1 (stereo not drawn) | ? | 21µM* | ? | ? | 12µM* | ?
CCN(CC)S(=O)(=O)c1ccc(N/N=C/c2ccc(O)cc2O)nc1 | ? | ? | 14µM* | ? | ? | i
CCOC(=O)c1sc(N2C(=O)C(O)=C(C(=O)c3ccco3)C2c2ccc([N+](=O)[O-])cc2)nc1C (stereo not drawn) | i | 4% | . | . | ? | i
COc1ccc(-c2nnc3n(CCc4ccccc4)c(=O)c4ccccc4n23)c(OC)c1 | ? | 17% | ? | 5% | 21µM* | i
CCCCC[n+]1ccn(C2=C([O-])c3ccccc3C(=O)/C2=N\S(=O)(=O)c2ccccc2)c1 | i | 11µM* | ? | ? | 19% | ?
CCCCC(=O)NC(=S)NNC(=O)CC | i | -4% | 7.9µM* | 2% | -1% | i
COc1ccc(NC(=O)CC2Sc3ncnn3C2=O)cc1 (stereo not drawn) | i | 3% | ? | ? | ? | i
C=C1C(=O)[C@]23C[C@H]1CCC2[C@@]1(C)C(C[C@@H]3O)[C@](C)(C(=O)OC)CC[C@@H]1OC(C)=O (stereo partly drawn) | 16µM* | . | . | . | . | ?
CCOc1ccccc1CNC(=O)CC(C)n1ccc(C)n1 (stereo not drawn) | i | . | . | . | . | i
CN1CCN(CCCNC(=O)c2cnn(-c3ccccc3)c2-n2cccc2)CC1 | i | . | . | . | . | i
O=S(=O)(Nc1nc2ccccc2nc1NCc1ccco1)c1ccc(Cl)cc1 | ? | -3%[9.22 µM] | -37% | 11µM* | ? | ?
COc1ccc(C(=O)N/C(N)=N/c2nc3ccccc3o2)cc1 | ? | 17% | 8.9µM* | ? | ? | ?
CCc1ccccc1NC(=O)c1ccc(=O)n(Cc2ccc(F)cc2)c1 | i | . | . | . | . | i
CN(C)c1ccc(N=Nc2ccccc2C(=O)OCC(=O)NCC2CCCCC2)cc1 | 7.3µM* | 17% | 6% | -7% | 18% | i
COc1cc(/C=C/c2cc[n+](C)c3ccccc23)cc(OC)c1OC | i | . | . | . | . | ?
Cc1cc2nc(-c3cccc(NC(=O)CSc4ccc(Cl)cc4)c3)oc2cc1C | i | . | . | . | . | i
CCCCc1ccccc1NC(=S)NC1CCCC1 | ? | ? | 3.2µM* | 4.5µM* | 11% | i
COC(=O)c1nc(-c2ccccc2)oc1N(C)C | 16µM* | 1% | 4%[0.365 µM] | . | 1% | i
COc1ccccc1OCC(=O)Nc1cc(Cl)ccc1Oc1ccccc1 | i | -2% | ? | -18% | -4% | i
